MARV entry inh = Marburg virus entry inhibition; AID 540276; Potency, µM (series often up to 37.8 µM), without a hit: top-dose activity change, negative = inhibition, usual class: inhibitors; hit rate 1.8% among 300,000; Marburg virus pseudotyped entry inhibition, cell reporter; calls by dose curve; tested in HEK293 cells
HCV inh = inhibitors of hepatitis C virus infection. AID 651820. Potency, µM (titrated, usually from 41.8 µM), for inactives: top-dose activity change, negative = inhibition, most hits filed as inhibitors. Huh7.5.1 HCVcc-Cre infection, luciferase reporter, 44 h. hit rate 3.4% among 340,000; active = well fitted inhibition curve with a large enough effect; inconclusive = small, poorly fitted or top-dose-only effect, or another doubt; inactive = no such curve, though single readings can be large or run the other way
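HCVcc-Cre virus at an moi near 0.5 was added right after compound to cells cultured 4 h from seeding (1,000 cells/well). Luciferase activity was determined 44 h later, 15 min after substrate addition at RT.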
Lassa entry inh = inhibitors of Lassa virus binding or cell entry; Potency, µM (series often up to 37.9 µM), without a hit: at the top dose activity change, negative = inhibition, hits mostly inhibitors; AID 540256; Lassa virus pseudotype entry inhibition, cell reporter; hit rate 1.2% among 300,000; calls by dose curve; tested in HEK293 cells; note: nearly all actives have a fitted effect of over 50% in size
Vaccinia Venus = vaccinia inhibition (Venus reporter); AID 720580; Vaccinia virus Venus reporter expression, fluorescence; hit rate 0.46% among 330,000; Potency, µM (top dose mostly 36.5 µM), inactives show at the highest dose activity change, negative = inhibition, most hits filed as inhibitors; calls by dose curve; tested in A549 cells; note: nearly all actives have a fitted effect of over 30% in size
VACV mCherry inh = inhibitors of vaccinia virus infection (mCherry reporter signal); Vaccinia virus mCherry reporter infection, fluorescence; hit rate 0.63% among 310,000; Potency, µM (titrated, usually from 36.5 µM), inactives show at the highest dose activity change, negative = inhibition, usual class: inhibitors; AID 720579; calls by dose curve; tested in A549 cells; note: nearly all actives have a fitted effect of over 35% in size
An asterisk follows results filed as active; i = inactive; ? = inconclusive; . = no result given; + = active, no number; ! = not active in a repeat; [ ] = remark or other dose. Hits are enriched below; roughly 4.6% of the tested compounds scored in any of these assays. % is set by controls: 0 for no effect and ±100 for the full control effect; potency is the fitted concentration of half-maximal effect.

SMILES | MARV entry inh | HCV inh | Lassa entry inh | Vaccinia Venus | VACV mCherry inh
COc1ccc(N(CC(=O)NCc2ccc(F)cc2)C(=O)CCC(=O)Nc2ccccn2)cc1 | -11%[46.1 µM] | 0% | . | 7% | 5%
COc1cc(/C=C2/SC(=O)NC2=O)ccc1OCc1ccccc1 | . | 19% | . | . | .
CCOc1cc(C)nc(NCc2ccccc2)n1 | -19% | -2% | 2% | -27% | -3%
O=C(NCC1CCN(Cc2cccc(Cl)c2)CC1)Nc1cc(Cl)ccc1Cl | -16%[46.1 µM] | . | ? | -30% | -26%
Cc1ccc(-c2nc(C(=O)NCCCN3CCOCC3)cc3c2[nH]c2ccccc23)cc1 | . | 11µM* | . | -20% | -13%
Cc1ccc(-c2nnc(Nc3ccccc3O)c3ccccc23)cc1 | . | . | -12%[46.1 µM] | ? | ?
Cc1ccc(-c2nc3sc(CCNS(=O)(=O)c4cc(F)ccc4F)c(C)n3n2)cc1 | . | . | -27%[46.1 µM] | ? | ?
c1ccc2c(-c3cncc4ccccc34)cncc2c1 | 13µM* | 8% | ? | -9% | -27%
COc1cc([C@@H](NC(=O)C(F)(F)F)C2CCCCC=C2c2ccccc2)cc(OC)c1OC (stereo partly drawn) | 10%[14.2 µM] | . | -12%[14.3 µM] | . | .
Oc1ccc(C[C@H]2NCCc3cc(O)c(O)cc32)cc1O | 2.8µM* | 22% | ? | -11% | -12%
CC(=O)c1ccc(F)c(-c2cc(C)cc3c2OC(CNC(=O)c2csc(C)n2)C3)c1 (stereo not drawn) | . | . | . | -15% | -19%
CC(=O)Nc1cc(C(=O)N2CC3(C)CC2CC(C)(C)C3)cc2ncn(CCc3ccccn3)c12 (stereo not drawn) | . | . | . | -11% | -15%
CCN1CCN(CCCNC(=O)C2CCCN(c3nc4c(C)cc(C)cc4s3)C2)CC1 (stereo not drawn) | . | 10µM* | . | -25% | i
COc1ccccc1NC(=O)c1ccc(S(=O)(=O)N(C)c2ccccc2)cc1 | -2% | -8% | -23% | -12% | -3%
CCCn1c(NCc2ccccc2NS(=O)(=O)c2ccc(C)cc2)nc2ccccc21 | 6.3µM* | ? | ? | ? | ?
CCCCN(CC)CCNC(=O)c1cc2c(=O)n(C)c3ccccc3c2s1 | 7.9µM* | ? | ? | -8% | ?
Clc1ccc2nc(-c3ccc(Cl)nc3)[nH]c2c1 | 7.9µM* | ? | ? | -18% | i
COc1cc(OC)cc(C(=O)NCCC(c2ccccc2)c2ccccc2)c1 | . | 14µM* | . | . | .
CC(=O)OC1CC[C@]2(C)C(CCC3C2CC[C@]2(C)C(C4=CC(=O)OC4)C(OC(C)=O)CC32O)C1 (stereo partly drawn) | . | . | . | 1.1µM* | 1µM*
CCOc1ccccc1NC(=O)c1cc2c(=O)[nH]c3ccccc3c2s1 | 6%[46.1 µM] | . | 11%[46.1 µM] | 6% | -3%
Cc1ccc2c(C)c(C(=O)N3CCN(Cc4ccc5c(c4)OCO5)CC3)oc2c1C | -4%[46.1 µM] | 11µM* | 1%[46.1 µM] | -24% | -29%
COc1ccccc1Nc1nn2c(=O)c3ccc(C(=O)NC4CCCCC4)cc3nc2s1 | . | . | 8%[46.1 µM] | -17% | -13%
Cc1cnc(-n2ncc(C(=O)N(C)CCc3ccccn3)c2-c2cccs2)nc1-c1ccc(F)cc1 | . | . | . | -5% | -17%
Cc1ccc(S(=O)(=O)N2CCC(C(=O)NNC(=O)c3ccccc3O)CC2)cc1C | 8% | ? | -12% | ? | ?
CC(=O)OC[C@H]1O[C@H](c2ccc(C(C)=O)cc2)C=C[C@@H]1OC(C)=O | 2%[14.2 µM] | . | . | . | .
SMILES | MARV entry inh | HCV inh | Lassa entry inh | Vaccinia Venus | VACV mCherry inh
O=C(O)CCCOc1ccc(Cl)cc1Cl | . | -13% | . | ? | +!
Oc1ccc(/C=N/Nc2nccnc2Cl)c(O)c1 | ? | ? | ? | ? | 2.5µM*
Cc1cc(C)c2cc(CN(CCO)C(=O)Nc3ccc(Cl)cc3)c(=O)[nH]c2c1 | 11µM* | -24% | ? | ? | .
Cc1ccccc1NC(=O)c1ccc(Nc2c([N+](=O)[O-])cc([N+](=O)[O-])c3ccccc23)cc1 | ? | 14µM* | ? | -25% | ?
COC(=O)c1ccc(CSc2nc3ccccc3c(=O)n2-c2ccc(OC)c(OC)c2)o1 | -5% | 10µM* | ? | -21% | -25%
Cc1cccc2c1-c1sc(C(=O)NCCCN3CCN(c4ccccc4F)CC3)cc1CO2 | 11µM* | . | . | -23% | -14%
O=[N+]([O-])c1ccc(O)c(/C=N/Nc2ccccn2)c1 | ? | 2.5µM* | ? | 5µM* | 1.8µM*
CC(C)n1c2ccccc2c2cc([N+](=O)[O-])ccc21 | ? | 8.9µM* | 5% | -15% | -21%
CCN(CC)C(=O)c1ccc2c(c1)N(Cc1ccc(C(F)(F)F)cc1)C(=O)c1ccccc1S2 | 0%[46.1 µM] | . | 0%[46.1 µM] | -16% | -18%
CCCn1c(SCC(=O)Nc2ccccc2N2CCCCC2)nc2c1c(=O)n(C)c(=O)n2C | ? | 10µM*! | ? | -18% | -29%
COc1cc(=O)n2c(c1C(=O)N(C)Cc1nccs1)CCN(Cc1cc(C)cc(C)c1)CC2 | . | . | . | -8% | -19%
CCN(CC)CCCN(C(=O)c1ccco1)c1nc(-c2ccc(Cl)cc2)cs1 | ? | 11µM* | ? | -21% | -22%
Oc1c(C(Nc2cccc(C(F)(F)F)c2)c2ccncc2)ccc2cccnc12 (stereo not drawn) | ? | 6.3µM* | ? | ? | ?
Cc1cc(C(=O)CN2C(=O)c3ccccc3S2(=O)=O)c(C)n1CC1CCCO1 (stereo not drawn) | 0.58µM* | -13% | 0.46µM* | -6% | -6%
Cc1nc2c(o1)CCc1ccccc1[C@H]2O | 11% | . | . | . | .
Cc1csc(NC(=O)c2cnc3ccccc3n2)n1 | 5.6µM* | 8% | ? | 8% | 3%
CCOC(=O)C1CCCN(C(=O)c2ccccc2NS(=O)(=O)c2ccc(F)cc2)C1 (stereo not drawn) | -5%[46.1 µM] | 7% | 1%[46.1 µM] | 1% | i
CCOC(=O)C1CCCN(C(=O)COc2ccc(C(=O)c3ccc(F)cc3)cc2)C1 (stereo not drawn) | . | 13µM* | . | . | .
COCCNC(=O)c1cc(-c2ccc(-c3ccccc3)cc2)nc2ccccc12 | ? | 10µM* | ? | -19% | ?
CC(C)Cc1ccc(C(=O)NCCOc2ccccc2)o1 | -3%[46.1 µM] | 6% | 2.8µM* | 1% | -13%
COc1ccc(-c2csc(NC(=O)C3CCCCN3S(=O)(=O)c3ccccc3)n2)cc1 (stereo not drawn) | ? | ? | 16µM* | ? | .
CC(=O)Nc1ccc(NC(=O)COC(=O)C2(c3ccc(Cl)cc3)CCCC2)cc1 | 13µM* | ? | ? | -26% | i
CC(C)(C)c1ccc(C(=O)N2CCC(=O)N(C(COCc3ccccc3)Cc3ccccc3)CC2)cc1 (stereo not drawn) | ? | ? | 8.2µM* | ? | -24%
CCOC(=O)/C(=C/C=C1\Sc2ccccc2N1CC)C(C)=O | ? | ? | ? | -25% | -18%
CCO[C@@H]1OC(C(=O)NCc2nc3ccccc3[nH]2)=C[C@H](c2csc3ccccc23)[C@H]1CCCO | . | -15% | . | ? | -25%
O=C(Nc1ccc(-c2cn3ccsc3n2)cc1)c1ccc(F)c(S(=O)(=O)N2CCOCC2)c1 | 1% | 5.6µM* | -15% | . | .
OC(CC#CCN1CCCC1)(c1ccccc1)c1ccccc1 | 10µM* | 6% | -28% | -15% | -14%

Source: PubChem BioAssay
